Screening results (PubChem BioAssay)
A selection: hits, their analogues and other compounds. The true share with any hit is near 5%.
UCHL1 block = inhibitors of human UCHL1 deubiquitinase; Ubiquitin carboxyl-terminal hydrolase isozyme L1 (Homo sapiens), P09936; purified UCHL1, Ub-rhodamine cleavage fluorescence; inhibition, % at 20 µM; 0.2% of 47,000 active; AID 1645859, 2021
USP7 block = inhibitors of human USP7 deubiquitinase. inhibition, % at 20 µM. 0.3% of 47,000 active. purified USP7, Ub-rhodamine cleavage fluorescence. AID 1645854, 2021. Ubiquitin carboxyl-terminal hydrolase 7 (Homo sapiens), Q93009
Target sequence (Q93009 whole entry, looked up): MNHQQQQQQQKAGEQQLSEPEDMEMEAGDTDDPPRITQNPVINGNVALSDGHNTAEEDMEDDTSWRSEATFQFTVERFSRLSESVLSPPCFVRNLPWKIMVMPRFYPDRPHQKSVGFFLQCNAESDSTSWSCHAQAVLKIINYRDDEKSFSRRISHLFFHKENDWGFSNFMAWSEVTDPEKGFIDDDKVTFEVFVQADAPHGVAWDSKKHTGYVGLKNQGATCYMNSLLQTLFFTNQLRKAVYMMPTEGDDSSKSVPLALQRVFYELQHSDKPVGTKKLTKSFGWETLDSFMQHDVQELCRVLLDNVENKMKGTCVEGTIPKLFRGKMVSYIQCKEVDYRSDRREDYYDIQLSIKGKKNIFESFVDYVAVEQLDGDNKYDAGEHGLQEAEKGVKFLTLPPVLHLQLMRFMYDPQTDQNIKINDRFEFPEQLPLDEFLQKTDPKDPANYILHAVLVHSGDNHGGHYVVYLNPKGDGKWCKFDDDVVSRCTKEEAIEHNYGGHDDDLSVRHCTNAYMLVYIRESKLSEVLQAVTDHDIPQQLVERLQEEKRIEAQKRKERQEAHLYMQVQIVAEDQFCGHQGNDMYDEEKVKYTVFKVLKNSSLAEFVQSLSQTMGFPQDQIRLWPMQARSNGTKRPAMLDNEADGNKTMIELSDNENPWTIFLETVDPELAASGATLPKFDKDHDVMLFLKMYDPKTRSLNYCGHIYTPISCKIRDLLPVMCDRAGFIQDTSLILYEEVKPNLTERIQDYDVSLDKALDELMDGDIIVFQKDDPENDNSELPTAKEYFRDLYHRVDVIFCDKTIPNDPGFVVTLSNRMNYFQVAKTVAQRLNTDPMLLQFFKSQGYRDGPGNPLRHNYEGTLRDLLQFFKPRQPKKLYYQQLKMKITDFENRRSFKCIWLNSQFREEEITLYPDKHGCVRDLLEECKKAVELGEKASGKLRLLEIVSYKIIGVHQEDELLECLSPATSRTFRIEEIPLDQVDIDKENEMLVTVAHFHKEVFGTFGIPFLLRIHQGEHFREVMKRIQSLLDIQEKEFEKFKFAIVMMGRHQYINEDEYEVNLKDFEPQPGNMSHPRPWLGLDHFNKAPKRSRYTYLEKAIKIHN
USP8 block = inhibitors of human USP8 deubiquitinase. inhibition, % at 20 µM. 4.2% of 47,000 active. AID 1645853, 2021. Ubiquitin carboxyl-terminal hydrolase 8 (Homo sapiens), P40818. purified USP8, Ub-rhodamine cleavage fluorescence, 30 min
USP10 block = inhibitors of human USP10 deubiquitinase. purified USP10, Ub-rhodamine fluorescence, 60 min. inhibition, % at 20 µM. 1.1% of 47,000 active. AID 1645856, 2021
* marks the source's active call; other numbers are inactive results; . = no result given. Cut-off read from the data, not from the text of the source: active = inhibition above about 30%; inactive = the rest.

SMILES	UCHL1 block	USP7 block	USP8 block	USP10 block
O=C(c1ccncc1)N1CCN(c2cc(-c3ccccc3)[nH]n2)CC1	-3.3	-1.0	-24.8	0.0
O=C(Nc1ccccc1C(F)(F)F)c1cccc(S(=O)(=O)Nc2cc(C(F)(F)F)ccc2Cl)c1	0.8	-0.7	0.0	42.7*
O=C(Oc1coc(CSc2ncccn2)cc1=O)c1ccccc1F	1.8	-11.2	2.1	3.4
O=C(CSc1c[nH]c2ccccc12)Nc1ccc2c(c1)OCO2	1.7	-4.1	5.6	1.6
CCn1cc(S(=O)(=O)NCc2cc(F)cc(F)c2)c2cccnc21	4.9	-16.7	48.3*	8.3
O=C(NCc1ccc(F)cc1F)c1c(O)c2cnn(-c3ccc(F)cc3)c2[nH]c1=O	-4.7	-78.3	-192.0	-2.1
CN1CCN(C(c2ccccc2)c2oc3ccccc3c2NC(=O)c2ccco2)CC1 (stereo unspecified)	0.1	-0.1	7.5	0.0
CCN1CCN(c2ccc(NC(=O)COc3cccc(C)c3)cc2)CC1	-2.3	-1.2	1.2	-1.8
CC(C)n1cc2cc(C(=O)NC3CCN(Cc4ccccc4)CC3)sc2c1	-0.6	-25.6	50.7*	-7.6
Cc1ccc(-n2nc(C)c3c2NC(=O)CC3C(=O)c2cc3ccccc3o2)cc1 (stereo unspecified)	-1.0	3.2	23.7	32.8*
Cc1cccc(C)c1OCCN1C(=O)C2CN(C(N)=O)CCN2C1=O (stereo unspecified)	2.6	0.0	1.3	-0.5
CC(C)C1=C2[C@H]3CC4OC(O)(C=C4CO)[C@]3(C)CC[C@@]2(C)CC1 (stereo partly specified)	-2.0	-4.1	-20.5	-5.3
CCOc1ccc2c(c1)c(=O)c(C(=O)c1ccc(F)cc1)cn2CC(=O)Nc1ccc(F)cc1	30.2*	46.6*	72.1*	20.3
Cc1ccc2nc(-c3cccc(-c4nc5ccc(C)cc5[nH]4)n3)[nH]c2c1	-3.1	4.7	55.3*	-11.5
Cc1cccc2c1N(CC(=O)NCc1ccc(F)cc1)C(=O)C1CCCN1C2=O (stereo unspecified)	1.1	4.4	5.6	0.0
O=C(CCc1nc2ccccc2c(=O)[nH]1)Nc1ccc(Cl)cc1	-3.9	-20.5	0.0	-0.5
Cc1[nH]nc(NC(=O)C2COc3ccccc3O2)c1-c1ccccc1 (stereo unspecified)	31.8*	-141.1	47.4*	26.1
CC(C)CCCCCCCCCCC(=O)N(C)[C@H](CO)C(=O)N[C@H](C)C(=O)NCC(=O)N(C)C1C(=O)N[C@@H](C)C(=O)NC(C(=O)O)Cc2ccc(O)c(c2)-c2cc1ccc2O (stereo partly specified)	0.0	-24.1	0.9	60.4*
O=C(Cn1c(CN2CCCCC2)nc2sc3c(c2c1=O)CCCC3)N1CCc2ccccc21	-15.5	-26.8	-19.6	-5.5
Cc1cccc(NC(=O)CNC(=O)c2ccc(-c3noc(C4CCCC4)n3)cc2)c1C	3.1	17.8	0.4	59.3*
O=C1CN(C(=O)NC(Cc2ccccc2)C(=O)NCc2ccncc2)c2ccccc2N1 (stereo unspecified)	0.1	0.6	16.9	-0.6
O=C(Nc1noc2ccccc12)c1ccco1	1.0	-0.5	46.6*	0.4
COc1ccc(OC)c(NC(=O)c2cc3c(CO)cnc(C)c3oc2=O)c1	2.3	0.7	-12.9	-1.0
N#Cc1cccc(NC(=O)Nc2cccn(Cc3ccccc3F)c2=O)c1	34.7*	-63.4	93.7*	71.3*
Cc1cccc(NC(=O)N2CCCC2c2cccs2)c1C (stereo unspecified)	-2.3	-17.0	-5.1	-3.4
SMILES	UCHL1 block	USP7 block	USP8 block	USP10 block
Cn1ncc(Cl)c1C(=O)Nc1ccc2nc(NC(=O)C3CCCCC3)sc2c1	2.6	13.4	58.2*	19.4
CSc1cccc(NC(=O)c2cc(-c3cccnc3)n[nH]2)c1	3.5	.	97.2*	27.0
O=C(c1ccco1)C1C2C(=O)N(c3cccc(C(F)(F)F)c3)C(=O)C2C2c3ccccc3C=CN12 (stereo unspecified)	-77.0	-101.3	-72.5	-2.6
CCOc1ccc(CCNC(=O)c2ccc3c(c2)N(CC)C(=O)c2ccccc2S3)cc1OCC	4.9	8.0	9.2	7.0
CCOc1ccc(-c2nnc(NC(=O)C3CCN(S(=O)(=O)c4ccc5c(c4)CCC5)CC3)o2)cc1	8.7	22.7	-120.4	43.8*
COc1cccc(NC(=O)Cn2c(C(F)(F)F)nc3ccccc32)c1	-2.4	-2.4	0.2	2.4
Cc1ccc(S(=O)(=O)N2CCN(C(=O)CN3CCc4ccccc43)CC2)c(C)c1	0.0	-0.8	16.4	-5.0
